# Test system: HEK293 WT BDD-FVIII-Gluc
# Test: secreted FVIII-Gluc luciferase Z-score vs DMSO control; higher = more FVIII-Gluc secretion
# Settings: 5 µM
# Protocol: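 Natural plant-compound library (480 compounds, ST catalogue IDs) screened on HEK293 cells stably expressing WT BDD-FVIII-Gaussia luciferase fusion at 5 µM. Secreted Gluc activity in the medium is given as a Z-score relative to DMSO controls.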
row,Structure (SMILES),secreted FVIII-Gluc luciferase Z-score
1,OC[C@H]1O[C@@H](OC[C@H]2O[C@@H](O)[C@H](O)[C@@H](O)[C@@H]2O)[C@H](O)[C@@H](O)[C@@H]1O,0.42
2,CC(C)=CCC[C@H](C)CCO,0.0595
3,CC(Cc1ccc(O)c(O)c1)C(C)Cc1ccc(O)c(O)c1 (stereo not drawn),0.14
4,O=c1c(-c2ccc(O)cc2)coc2cc(O)cc(O)c12,-1.4
5,O=c1cc(-c2ccccc2)oc2cc(O[C@@H]3O[C@H](CO)[C@@H](O)[C@H](O)[C@H]3O)c(O)c(O)c12,-0.188
6,COc1ccc(-c2oc3ccc(C)cc3c(=O)c2O)cc1OC,-0.624
7,O=C(O)C1=C[C@@H](O)[C@@H](O)[C@H](O)C1,0.3
8,Nc1ccccc1C(=O)CC(N)C(=O)O (stereo not drawn),-1.11
9,CC(=O)[C@@H]1[C@H]2[C@H](C(=O)[C@H]3OC[C@@H]2O3)[C@H]2C=Cc3ccccc3N21,0.187
10,C[C@H](C(=O)O)c1cccc(C(=O)c2ccccc2)c1,0.342
11,Nc1nc2ncc(CNc3ccc(C(=O)NC(CCC(=O)O)C(=O)O)cc3)nc2c(=O)[nH]1 (stereo not drawn),-0.865
12,O=c1c(O)c(-c2ccc(O)c(O)c2)oc2ccccc12,-0.791
13,COc1cc(CNC(=O)CCCCCCC(C)C)ccc1O,-0.541
14,COc1ccc(-c2cc(=O)c3c(O)cc(O)cc3o2)cc1,0.381
15,O=c1cc(-c2ccccc2)oc2cc(O)cc(O)c12,0.596
16,CC(=O)C1=C(O)C=C2Oc3c(C(C)=O)c(O)c(C)c(O)c3[C@]2(C)C1=O,1.04
17,Cc1cc(O)c2c(c1)C(=O)c1cccc(O)c1C2=O,0.974
18,CNC[C@H](O)c1ccc(O)c(O)c1,0.948
19,COc1cc2ccc(=O)oc2cc1O,0.0462

row,Structure (SMILES),secreted FVIII-Gluc luciferase Z-score
1,CC1CCC2[C@](C)(CO)C(O)CC[C@]2(C)C12CCC(CO)(CCO)O2 (stereo partly drawn),0.9
2,COc1ccc2oc(-c3ccccc3)c(OC)c(=O)c2c1,0.232
3,CC1(C)CCC[C@@]2(C)C1CCC1(C)OC(=O)CC12 (stereo partly drawn),0.281
4,COc1ccc2c(c1)[C@@]1(C)CCC[C@](C)(CO)C1CC2 (stereo partly drawn),0.437
5,Cn1ccc(O)c(C#N)c1=O,0.00283
6,COC(=O)[C@@H]1C(O)CCC2CN3CCc4c([nH]c5ccccc45)C3CC21 (stereo partly drawn),0.187
7,COc1cc2cc(Oc3ccc4ccc(=O)oc4c3)c(=O)oc2cc1OC(C)=O,0.744
8,COc1ccc(-c2coc3ccc(OC4OC(COC(C)=O)C(OC(C)=O)C(OC(C)=O)C4OC(C)=O)cc3c2=O)cc1 (stereo not drawn),-1.1
9,CC(C)(CO)[C@@H](O)C(=O)NCCCO,1.71
10,COc1cc2ccc(=O)oc2c(O)c1OCC=C(C)C,-0.0513
11,Cc1cc2nc3c(=O)[nH]c(=O)nc-3n(CC(O)C(O)C(O)CO)c2cc1C (stereo not drawn),0.252
12,O=c1cc(-c2ccc(O)c(O)c2)oc2cccc(O)c12,-0.512
13,CN1CCc2cccc3c2C1Cc1ccc(O)c(O)c1-3 (stereo not drawn),-0.131
14,C=C(C)[C@H]1CC=C(C)C(=O)C1,0.764
15,COc1ccc2c(c1OC)C(Cc1ccccc1)N1CCc3cc4c(cc3C1C2)OCO4 (stereo not drawn),0.496
16,NC(CC(=O)O)C(=O)O (stereo not drawn),0.487
17,CC1=C(/C=C/C(C)=C/C=C/C(C)=C/C(=O)O)C(C)(C)CCC1,-0.377
18,CC(C)CC(N)C(=O)O (stereo not drawn),0.117
19,OCc1ccccc1O[C@@H]1O[C@H](CO)[C@@H](O)[C@H](O)[C@H]1O,0.752
